Experimental data from the antibiotic and cytotoxicity screens of Wong et al. (2023).
Out of some 39,000 compounds screened, about 3,300 (8.5%) were called active. The sample as a whole holds a higher share of actives than the screen did.

test system: HepG2; assay: cytotoxicity call (relative viability < 0.9); details: 10 µM

Structure (SMILES) | cytotoxicity call
O=S(=O)(NCC[C@@H]1CC[C@H](NS(=O)(=O)c2ccccc2Cl)[C@H](CO)O1)c1ccc(F)cc1 | inactive
CO[C@@H]1CN(C)C(=O)c2cc(NC(=O)C3CCOCC3)ccc2OC[C@H](C)N(Cc2cccnc2)C[C@H]1C | inactive
C[C@H](CO)N1C[C@H](C)[C@H](CN(C)S(C)(=O)=O)Oc2ncc(C#Cc3ccc(C(F)(F)F)cc3)cc2C1=O | inactive
Cc1noc(C)c1NC(=O)Nc1ccc2c(c1)C(=O)N([C@H](C)CO)C[C@H](C)[C@H](CN(C)Cc1ccc(Cl)c(Cl)c1)OCCCC[C@@H](C)O2 | inactive
COc1cccc(NC(=O)N2C[C@H](O)COC[C@@H]3O[C@@H](CC(=O)NCCCN4CCOCC4)CC[C@H]32)c1 | inactive
CC1Cc2ccccc2N1NC(=O)c1ccc(Cl)c(S(N)(=O)=O)c1 (centres undefined) | inactive
Cc1noc(C)c1S(=O)(=O)Nc1ccc2c(c1)C(=O)N([C@@H](C)CO)C[C@@H](C)[C@@H](CN(C)Cc1ccc3c(c1)OCO3)O2 | inactive
C[C@H]1CN([C@@H](C)CO)C(=O)c2cc(NS(=O)(=O)c3ccc(Cl)cc3)ccc2O[C@@H]1CN(C)S(C)(=O)=O | inactive
CC(C)(C)CC(C)(C)c1ccc(O)c(Cc2ccc(Cl)cc2Cl)c1 | active
COc1ccc(S(=O)(=O)Nc2ccc3c(c2)C(=O)N([C@@H](C)CO)C[C@H](C)[C@@H](CN(C)Cc2ccc(Oc4ccccc4)cc2)O3)cc1 | inactive
C[C@@H]1CN([C@H](C)CO)C(=O)c2cccc(NC(=O)c3nc4ccccc4s3)c2O[C@H]1CN(C)C(=O)Nc1ccc(F)cc1 | inactive
C[C@@H]1CCCCO[C@@H](CN(C)C(=O)Nc2ccc(F)cc2)[C@@H](C)CN([C@H](C)CO)C(=O)c2cc(NC(=O)Nc3ccc(F)cc3)ccc2O1 | inactive
Cc1ccc(S(=O)(=O)N(C)C[C@H]2Oc3c(NS(C)(=O)=O)cccc3C(=O)N([C@@H](C)CO)C[C@@H]2C)cc1 | inactive
Cl.Cl.O=C1c2c(O)ccc(O)c2C(=O)c2c(NCCNCCO)ccc(NCCNCCO)c21 | active
O=C(/C=C/c1ccccc1)C1CC1 | inactive
C=CCN([C@@H](Cc1ccccc1)[C@@H](O)c1cn(CCCNC(=O)C(=O)NC)nn1)S(=O)(=O)c1ccccc1[N+](=O)[O-] | inactive
Cl.O=C1CN2Cc3c(ccc(Cl)c3Cl)N=C2N1 | active
C[C@@H]1CCCCO[C@@H](CN(C)CC2CCCCC2)[C@@H](C)CN([C@@H](C)CO)C(=O)c2cc(NS(=O)(=O)c3ccc(F)cc3)ccc2O1 | inactive
C[C@@H]1CN([C@@H](C)CO)S(=O)(=O)c2ccc(C#CC(C)(C)O)cc2O[C@H]1CN(C)C(=O)C1CCCCC1 | inactive
C[C@H](CO)N1C[C@H](C)[C@@H](CN(C)C(=O)NC2CCCCC2)OCCCC[C@H](C)Oc2ccc(NC(=O)Nc3ccc(C(F)(F)F)cc3)cc2C1=O | inactive
C[C@@H]1CN([C@H](C)CO)C(=O)c2cc(NC(=O)Nc3ccc(F)cc3)ccc2O[C@@H]1CN(C)Cc1ccc(-c2ccccc2)cc1 | active
C[C@@H]1CN([C@@H](C)CO)C(=O)Cc2cc(NC(=O)Nc3ccc(C(F)(F)F)cc3)ccc2O[C@H]1CN(C)S(=O)(=O)c1ccc(Cl)cc1 | inactive

Structure (SMILES) | cytotoxicity call
C[C@@H]1CN([C@@H](C)CO)C(=O)c2cccc(NC(=O)CCCCCC(=O)Nc3ccccc3N)c2O[C@H]1CN(C)Cc1ccc(-c2ccccc2)cc1 | inactive
Cc1cc(C(=O)Nc2cccc3c2O[C@H](CN(C)C(=O)NC(C)C)[C@@H](C)CN([C@@H](C)CO)C3=O)n(C)n1 | inactive
CN1CCc2c(c3ccccc3n2Cc2ccccc2)C1 | active
C[C@@H]1CN([C@H](C)CO)C(=O)Cc2cc(NS(=O)(=O)c3cccs3)ccc2O[C@@H]1CN(C)CC1CC1 | inactive
C[C@H](CO)N1C[C@H](C)[C@H](CN(C)S(=O)(=O)c2cccs2)OCCCC[C@H](C)Oc2ccc(NC(=O)C3CCCCC3)cc2C1=O | inactive
C[C@@H]1CN([C@H](C)CO)C(=O)c2cc(-c3cccnc3)cnc2O[C@H]1CN(C)Cc1ccc(Oc2ccccc2)cc1 | inactive
C[C@@H]1C(=O)O[C@@H]2C[C@@](C)(O)[C@H]3C[C@H]4O[C@@]4(C)[C@@]3(O)C(=O)[C@@H]12 | inactive
COc1ccc(NC(=O)Nc2ccc3c(c2)C(=O)N([C@H](C)CO)C[C@H](C)[C@H](CN(C)C(=O)Nc2ccccc2)OCCCC[C@@H](C)O3)cc1 | inactive
C[C@H](CO)N1C[C@H](C)[C@@H](CN(C)S(=O)(=O)c2ccccc2)OCCCC[C@H](C)Oc2ccc(NC(=O)CCC(F)(F)F)cc2C1=O | inactive
C[C@H](CO)N1C[C@H](C)[C@@H](CN(C)C(=O)CN(C)C)Oc2cc(C#Cc3ccccc3)ccc2S1(=O)=O | active
Cc1ccc(S(=O)(=O)Nc2ccc3c(c2)C(=O)N([C@@H](C)CO)C[C@H](C)[C@H](CN(C)CC2CCCCC2)OCCCC[C@H](C)O3)cc1 | inactive
C[C@@H]1CCCCO[C@H](CN(C)S(=O)(=O)c2ccccc2)[C@@H](C)CN([C@@H](C)CO)C(=O)c2cc(NS(C)(=O)=O)ccc2O1 | inactive
CCn1c(N)nc2c1c(=O)[nH]c(=O)n2C | inactive
COc1ccc(S(=O)(=O)Nc2ccc3c(c2)C(=O)N([C@@H](C)CO)C[C@H](C)[C@@H](CN(C)C(=O)Nc2ccc(F)cc2)OCCCC[C@H](C)O3)cc1 | active
Cc1cccc(C(=O)NN)c1 | inactive
C[C@@H]1CN([C@H](C)CO)C(=O)c2cccc(NS(C)(=O)=O)c2O[C@@H]1CN(C)C(=O)Nc1ccccc1 | inactive
CCc1c(C)[nH]c(N2CCOCC2)nc1=O | inactive
C[C@H]1CN([C@@H](C)CO)C(=O)Cc2cc(NC(=O)C3CCCCC3)ccc2O[C@@H]1CN(C)Cc1ccc(-c2ccccc2)cc1 | inactive
COCC(=O)Nc1ccc2c(c1)OC[C@H](C)N(Cc1cccc(F)c1)C[C@@H](C)[C@@H](OC)CN(C)C2=O | inactive
C[C@H]1CN([C@@H](C)CO)C(=O)Cc2cc(NC(=O)Nc3ccc(F)cc3)ccc2O[C@@H]1CN(C)Cc1ccc(C(=O)Nc2ccccc2N)cc1 | inactive
O=C(C[C@@H]1CC[C@H](NC(=O)CN2CCOCC2)[C@H](CO)O1)NCc1cccc(F)c1 | inactive
COc1ccc2ccccc2c1-c1c(OC)ccc2ccccc12 | inactive

Structure (SMILES) | cytotoxicity call
CO[C@H]1CN(C)C(=O)c2cc(NS(C)(=O)=O)ccc2OC[C@H](C)N(S(C)(=O)=O)C[C@@H]1C | inactive
C[C@@H]1CN([C@H](C)CO)C(=O)c2cc(NS(=O)(=O)c3ccccc3)ccc2O[C@H]1CN(C)C(=O)Nc1cccc2ccccc12 | inactive
C[C@@H]1CN([C@@H](C)CO)C(=O)c2cccc(NS(=O)(=O)c3cn(C)cn3)c2O[C@@H]1CN(C)S(=O)(=O)c1cccs1 | inactive
CNC(=O)C[C@H]1Nc2ccccc2NC1=O | inactive
O=C(OCc1ccccc1)c1cccnc1 | active
C[C@H]1CN([C@@H](C)CO)S(=O)(=O)c2ccc(C#CC3CCCC3)cc2O[C@H]1CN(C)Cc1cncnc1 | inactive
CC(C)(C)OC(=O)C[C@H]1C/C=C/CC[C@H](Cc2ccc(F)cc2)C(=O)O[C@H](c2ccccc2)CNC1=O | inactive
Cc1ccc(S(=O)(=O)Nc2ccc3c(c2)CC(=O)N([C@@H](C)CO)C[C@H](C)[C@H](CN(C)S(=O)(=O)c2cccs2)O3)cc1 | inactive
Cl.O=C(Nc1ccccc1)OCC(CN1CCCCC1)OC(=O)Nc1ccccc1 (centres undefined) | active
CC(C)Cn1c(N)cc(=O)n(C)c1=O | inactive
CN(C)CCc1cc(Br)c(OCCCNC(=O)/C=C/c2cc(Br)c(OCCN3CCCC3)c(Br)c2)c(Br)c1 | active
C[C@H]1CCCCO[C@H](CN(C)C(=O)Cc2ccccc2)[C@@H](C)CN([C@@H](C)CO)C(=O)c2cc(NC(=O)C3CCCCC3)ccc2O1 | inactive
Cc1cn(Cc2ccccc2)c(=O)[nH]c1=O | inactive
C[C@@H]1CN([C@@H](C)CO)C(=O)Cc2cc(NC(=O)Nc3cccc4ccccc34)ccc2O[C@H]1CN(C)CC1CCCCC1 | inactive
Nc1cccc(C2=NCCN2)c1 | inactive
C[C@H]1CN([C@@H](C)CO)C(=O)c2cc(-c3ccc(F)cc3)cnc2O[C@H]1CN(C)C(=O)Cc1ccccn1 | inactive
CN(C)Cc1cn(CC[C@H]2CC[C@@H](NC(=O)Cc3cccnc3)[C@@H](CO)O2)nn1 | inactive
Cc1noc(C)c1NC(=O)N(C)C[C@@H]1Oc2c(NC(=O)Nc3cccc4ccccc34)cccc2C(=O)N([C@H](C)CO)C[C@@H]1C | inactive
C[C@@H]1CCCCO[C@H](CN(C)CC2CC2)[C@H](C)CN([C@@H](C)CO)C(=O)c2cc(NC(=O)Nc3cccc4ccccc34)ccc2O1 | inactive
Cn1cc(CN2CCC(C(=O)N[C@@H](c3ccc(F)cc3)c3ccc4ccccc4n3)CC2)c2ccccc21 | active
COc1ccc(CN(C)C[C@H]2Oc3ccc(NC(=O)Nc4cccc5ccccc45)cc3C(=O)N([C@H](C)CO)C[C@@H]2C)cc1 | inactive
C[C@H](CO)N1C[C@H](C)[C@@H](CN(C)S(=O)(=O)c2ccc(F)cc2)Oc2ccc(NC(=O)Nc3ccc(C(F)(F)F)cc3)cc2C1=O | inactive
